Screening results deposited in PubChem BioAssay by National Center for Advancing Translational Sciences (NCATS).
HT1080 IDH1KD tx: qHTS for induction of synthetic lethality in tumor cells producing 2HG: qHTS for the HT-1080-IDH1KD cell line; Potency, µM (doses to about 46.1 µM), most hits filed as cytotoxic; HT-1080 IDH1 knockdown viability, ATP luminescence, 48 h; hit rate 2% among 360,000; AID 686971, 2013
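Assay cells: HT-1080 with IDH1 knockdown, 750 per well, RPMI/5% FBS. Exposure: 48 h at 37 °C following 2 h pre-incubation. Read: CellTiter-Glo luminescence; fitted concentration-response, curve class assigned.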
HT1080NT lethal: qHTS for induction of synthetic lethality in tumor cells producing 2HG: qHTS for the HT-1080-NT fibrosarcoma cell line | AID 686970, 2013 | hit rate 1.6% among 360,000 | Potency, µM (highest dose often 46.1 µM), hits mostly cytotoxic | HT-1080-NT fibrosarcoma viability, CellTiter-Glo ATP luminescence, 48 h;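 also: NT is the 2HG producing partner of a matched IDH1 knockdown line; nearly all actives have a fitted effect of over 55% in size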
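Viability of the 2HG-overproducing fibrosarcoma line after 48 hours of compound exposure at 37 degrees C was determined by luminescence with CellTiter-Glo, and concentration-effect curves were then fitted and categorized.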
IL1B secr inh: qHTS for Inhibitors of Inflammasome Signaling: IL-1-beta AlphaLISA Primary Screen; THP-1 LPS/ATP IL-1B secretion, AlphaLISA, 16 h; stronger effect = lower value; activity change, % at 57.5 µM; hit rate 4.7% among 360,000; AID 743279, 2014; in the data active = activity change below about -50%; inconclusive = mostly about -30% to -49%
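THP-1 cells pretreated 1 hr with compounds (up to 57.5 uM final), then stimulated with LPS (250 ng/mL final) plus ATP (1.25 mM final); secreted IL-1B measured by AlphaLISA after 16 hr, decreased signal indicating inhibition.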
DT40 TDP1 no CPT: qHTS for Inhibitors of human tyrosyl-DNA phosphodiesterase 1 (TDP1): qHTS in cells in absence of CPT. DT40 Tdp1-/- hTDP1 cells, no CPT, ATP luminescence, 48 h. Potency, µM (series often up to 46.2 µM), most hits filed as inhibitors. hit rate 15% among 420,000. AID 686978, 2013; also: nearly all actives have a fitted effect of over 55% in size
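Growth kinetics read by CellTiter-Glo luminescence after ≥48 hr at 37 °C. Cells: DT40 Tdp1-/- stably carrying human TDP1, 400 per well, compound exposure in the absence of CPT (DMSO vehicle).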
TDP1 cell CPT: qHTS for Inhibitors of human tyrosyl-DNA phosphodiesterase 1 (TDP1): qHTS in cells in presence of CPT; chicken DT40 Tdp1-/-;hTDP1 cells + 20 nM CPT, ATP luminescence, 48 h; Potency, µM (top dose mostly 46.2 µM), usual class: inhibitors; hit rate 12% among 420,000; also: nearly all actives have a fitted effect of over 55% in size
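Chicken DT40 Tdp1-/- cells stably complemented with human TDP1 were seeded at 400 cells/well in medium containing 20 nM camptothecin, exposed to pin-transferred compounds, and grown at 37 °C for at least 48 hr. Viability was read as ATP luminescence.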
ALOX12 inh: Primary qHTS assay for inhibitors of human arachidonate 12S-lipoxygenase (ALOX12): Round 2; AID 1671190, 2021; Potency, µM (series often up to 108 µM), hits mostly inhibitors; purified 12hLO, xylenol orange hydroperoxide absorbance; hit rate 1.1% among 580,000
Target sequence (P18054 whole entry, looked up): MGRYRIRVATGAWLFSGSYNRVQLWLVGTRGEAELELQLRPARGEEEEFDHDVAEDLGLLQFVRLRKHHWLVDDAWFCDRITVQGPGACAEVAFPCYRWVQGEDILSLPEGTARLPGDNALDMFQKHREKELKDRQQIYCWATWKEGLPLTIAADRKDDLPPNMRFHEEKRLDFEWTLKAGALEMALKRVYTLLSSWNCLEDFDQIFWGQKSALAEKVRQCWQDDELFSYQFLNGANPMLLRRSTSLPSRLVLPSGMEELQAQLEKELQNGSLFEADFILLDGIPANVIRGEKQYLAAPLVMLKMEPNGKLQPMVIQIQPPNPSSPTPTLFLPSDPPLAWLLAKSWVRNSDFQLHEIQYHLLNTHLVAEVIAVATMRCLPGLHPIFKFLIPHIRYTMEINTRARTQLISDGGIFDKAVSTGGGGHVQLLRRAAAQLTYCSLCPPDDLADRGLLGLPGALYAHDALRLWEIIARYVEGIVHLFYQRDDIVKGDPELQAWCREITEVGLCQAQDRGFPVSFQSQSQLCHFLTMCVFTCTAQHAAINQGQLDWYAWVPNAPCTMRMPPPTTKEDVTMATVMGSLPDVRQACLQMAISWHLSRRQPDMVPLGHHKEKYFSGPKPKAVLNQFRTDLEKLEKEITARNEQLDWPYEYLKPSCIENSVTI
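Hydroperoxide product was detected by ferrous iron/xylenol orange as the 573 to 405 nm absorbance ratio. Arachidonic acid at 40 uM (final) was turned over for 30 min at room temperature by 150 nM human 12hLO, pH 7.0 Hepes buffer, after 15 min compound preincubation.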
Numbers stand for hits; n = inactive; u = inconclusive; x = no result shown; [ ] = another dose, or the depositor's remark. The entries come from a sample that favours hits as a whole. Unless noted, calls follow the shape of the dose curve; as a rule, active = well fitted curve in the direction sought with a large enough effect; inconclusive = small, poorly fitted or top-dose-only effect, or another doubt; inactive = no such curve, though single readings can be large; an effect the other way counts as inactive or inconclusive.

SMILES | HT1080 IDH1KD tx | HT1080NT lethal | IL1B secr inh | DT40 TDP1 no CPT | TDP1 cell CPT | ALOX12 inh
COc1ccc(-c2cn3c(n2)sc2cc(C(=O)NCCC4=CCCCC4)ccc23)cc1 | x | x | x | 13µM | u | n
COc1ccc(C2C(C(=O)Nc3cc(OC)c(OC)c(OC)c3)c3ccccc3C(=O)N2C)cc1 (configuration not stated) | 1.5µM | 1.5µM | n | 1.8µM | 1.5µM | n
CSc1cc(C)c(OCC(=O)Nc2c(C)nn(C)c2C)c(C)c1 | n | n | n | u | 15µM | n
CC(=O)OCC1(C)CN(c2ccccc2)NC1=O (configuration not stated) | 23.1µM | u | n | u | 20.6µM | 39.8µM
CCc1ccc(N=c2c([N+](=O)[O-])nn(-c3ccccc3)n2O)cc1 | u | n[9.24 µM] | n | u | u | x
Cc1cc2c(n1-c1ccc(C(=O)NCc3ccccc3Cl)cc1)CCCC2 | x | x | x | 18µM | 23µM | n
C/C(=N\Nc1nc2c(s1)CCCC2)c1ccccc1 | u | u | n | 14.6µM | 16.4µM | n
CCN(Cc1cnn(C)c1)C(=O)c1ccc2nc(Cc3ccccc3F)oc2c1 | n | n | n | 21µM | u | n
CC1CCCN(c2nc3ccccc3nc2NS(=O)(=O)c2ccccc2)C1 (configuration not stated) | x | x | x | x | x | n
O=C(Nc1ccc2[nH]c(=O)[nH]c2c1)c1nn(-c2ccccc2Cl)c2c1CCCC2 | x | x | x | x | x | n
CCOC(=O)NC(CNC(=O)NCc1ccc(C(C)O)cc1)CC(C)C (configuration not stated) | x | x | x | x | x | n
O=C(NCCc1nc2ccccc2[nH]1)/C(=C/c1ccc2c(c1)OCO2)NC(=O)c1ccc(Cl)cc1Cl | u | u | -99 | u | u | n
COC(=O)c1ccc2ccccc2c1OS(=O)(=O)c1ccc(S(C)(=O)=O)cc1 | x | x | x | x | x | n
CC(C)CNC(=O)C(C)Sc1cc(C(=O)NC2CC2)c2ccccc2n1 (configuration not stated) | x | x | x | x | x | n
Cc1ccsc1C(=O)N1CC(C(=O)NC2CCCCC2)C2(CCOCC2)C1 (configuration not stated) | x | x | x | x | x | n
CC(=O)c1ccc(N2C(=O)N(Cc3ccc(F)cc3)c3ccccc3S2(=O)=O)cc1 | x | x | x | 16µM | 21µM | n
Cc1sc2ccccc2[n+]1CCCC[n+]1c(C)sc2ccccc21 | x | x | x | 2.5µM | 4.5µM | x
CN(Cc1ccccc1)C(=O)c1ccc(NC(=O)Cc2cccc(NC(=O)C3CCN(C(=O)C4CCCCC4)CC3)c2)cc1 | n | n | n | u | u | n
CCN1C(=O)C2(CCN(S(=O)(=O)c3ccc(C)c(Cl)c3)CC2)c2ccccc21 | x | x | x | x | x | n
COc1ccc(C(O)c2ncc(-c3cccc(C(F)(F)F)c3)[nH]2)cc1 (configuration not stated) | n | n | n | u | u | n
COC(=O)c1c(-c2ccc(F)cc2)csc1NC(=O)CN1CCN(c2ccccc2)CC1 | x | x | x | x | x | n
O=C(COC(=O)C1CCC1)c1ccc[nH]1 | x | x | x | x | x | n
CCC(C)n1c(-c2cccs2)nc2nc3ccccc3nc21 (configuration not stated) | n | n | n | 12µM | 18µM | n
Cc1cccc(CNc2ccc(S(=O)(=O)N3CCCCC3)cc2)c1 | n | n | n | u | 21µM | n
O=C1c2ccccc2C(c2nnnn2-c2ccc3c(c2)OCCO3)N1Cc1cccc(F)c1 (configuration not stated) | n | n | n | 16.4µM | u | n
